Source: PubChem BioAssay
Activity calls are given as the source filed them.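 The calls were made as follows, unless noted: active = inhibition above 20% together with a positive visual image hit; inconclusive = visual image hit but inhibition not above 20%; inactive = no visual image hit.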

Experiments:
[1] = inhibitors of TNFa-induced NFkB p65 translocation, primary screen, imaging, HUVEC, MLSMR starter and 10KST1 sets (AID 438); details: HUVEC TNFa-induced p65 nuclear translocation; cell count: measured here: nuclei count (cytotoxicity indicator), at 2.08 µM; inhibition: at 2 µM, stronger effect = higher value, 0% TNFa-plus-vehicle, 100% no-TNFa wells;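 also: compound added about 3h40 before a 20 min TNFalpha stimulation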;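 as to inhibition: signal is the nuclear over cytoplasmic p65 intensity ratio per well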
[2] = inhibitors of mutant huntingtin aggregation, primary screen, imaging, exon1htt(103Q)mCFP cells, high-content imaging (AID 483;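 active = visual image review flags a hit and inhibition of aggregation exceeds 20%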;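 also: compound exposure lasted 3 days before fixation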;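 as to nuclei count: percent of the per-plate median nuclei count of sample wells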); details: exon1htt(103Q)mCFP cell line, aggregate imaging, at 2 µM; inhibition of aggregation: stronger effect = higher value; nuclei count: measured here: cell count, toxicity
[3] = inhibitors of E-selectin induction by TNFa, primary screen, imaging, HUVEC, immunofluorescence, MLSMR starter and 10KST1 sets (AID 487;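 active = visually confirmed hit in the image check and inhibition above 20%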;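 as to inhibition: signal is fraction of cell area covered by stained E-selectin grains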;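 as to nuclei count: 100% = median nuclei count of all wells on the same plate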); details: HUVEC TNFalpha-induced E-selectin immunofluorescence imaging, at 2 µM; inhibition: stronger effect = higher value; nuclei count: measured here: cell number, toxicity
[4] = biological target: Voltage-gated potassium channel subunit beta-2 (Rattus norvegicus) (UniProt P62483); assay: KvBeta enzyme negative modulators, primary screen, biochemical, NADPH fluorescence (AID 622;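 active = fluorescence slope higher than the sample average by over 3 SD, cut at about -0.22 in these data, passing the limit was not always enough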;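 also: slope of raw intensity against log time taken from 70 to 1610 s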); details: recombinant KvBeta, 4-cyanobenzaldehyde reduction, at 10 µM, stronger effect = higher value
[5] = biological target: Voltage-gated potassium channel subunit beta-2 (Rattus norvegicus) (UniProt P62483); assay: KvBeta positive modulators, primary screen, biochemical, NADPH fluorescence (AID 623;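 active = NADPH fluorescence slope more negative than the mean of all samples by about 3 SD, 99.7% confidence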;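 also: fluorescence intensity change per second fitted from 20 to 320 s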); details: Recombinant KvBeta, NADPH fluorescence decrease slope, 10 min; at 10 µM; stronger effect = lower value
[6] = biological target: Alpha-2C adrenergic receptor (Homo sapiens) (UniProt P18825); assay: modulators of alpha2C/GIRK thallium flux, primary screen, cell-based, HEK293 alpha2C/GIRK1/2 (AID 624;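 active = fluorescence slope after compound addition differing from the mean of all screened samples at 99.7% confidence, in either direction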;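 also: slope of fluorescence ratio to pre-addition baseline per second over 15 to 24 s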); details: thallium flux BTC fluorescence, at 10 µM, actives lie on both sides
[7] = inhibitors of Sendai virus-induced IRF3 signaling, primary screen, TLR/RLR signaling modifier project, cell-based, Sendai virus stimulus, luciferase, 10K MLSCN set (AID 602276;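 active = inhibition at or above 50% at 10 µM; inactive = inhibition below 50%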;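 also: firefly luciferase from ISG56 promoter only with Renilla not read in this screen; 0% = Sendai virus plus DMSO and 100% = medium plus DMSO without virus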); details: HEK293 RL24 IRF3 luciferase reporter, at 10 µM, stronger effect = higher value
[8] = inhibitors of poly I:C-induced TLR3 signaling, primary screen, cell-based, poly I:C stimulus, luciferase, 10K MLSCN set (AID 602277;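 active = inhibition of the reporter signal at or above 50%; inactive = inhibition below 50%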); details: HEK293-TLR3 RL24 IRF3 luciferase reporter, at 10 µM, stronger effect = higher value

Chain of Alpha-2C adrenergic receptor (Homo sapiens) (P18825 whole entry, looked up): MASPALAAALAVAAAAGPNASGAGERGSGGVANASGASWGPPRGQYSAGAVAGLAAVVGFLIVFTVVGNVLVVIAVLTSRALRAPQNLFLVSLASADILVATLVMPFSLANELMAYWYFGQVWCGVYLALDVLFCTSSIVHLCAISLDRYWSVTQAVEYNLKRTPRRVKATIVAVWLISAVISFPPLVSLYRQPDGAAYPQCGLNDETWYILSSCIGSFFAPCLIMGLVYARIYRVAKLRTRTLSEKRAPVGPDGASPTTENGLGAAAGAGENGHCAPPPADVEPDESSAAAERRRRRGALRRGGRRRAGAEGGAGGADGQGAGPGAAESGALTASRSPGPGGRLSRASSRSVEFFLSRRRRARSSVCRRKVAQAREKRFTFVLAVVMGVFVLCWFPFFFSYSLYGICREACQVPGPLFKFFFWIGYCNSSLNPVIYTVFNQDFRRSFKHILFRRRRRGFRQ
Chain of Voltage-gated potassium channel subunit beta-2 (Rattus norvegicus) (P62483 whole entry, looked up): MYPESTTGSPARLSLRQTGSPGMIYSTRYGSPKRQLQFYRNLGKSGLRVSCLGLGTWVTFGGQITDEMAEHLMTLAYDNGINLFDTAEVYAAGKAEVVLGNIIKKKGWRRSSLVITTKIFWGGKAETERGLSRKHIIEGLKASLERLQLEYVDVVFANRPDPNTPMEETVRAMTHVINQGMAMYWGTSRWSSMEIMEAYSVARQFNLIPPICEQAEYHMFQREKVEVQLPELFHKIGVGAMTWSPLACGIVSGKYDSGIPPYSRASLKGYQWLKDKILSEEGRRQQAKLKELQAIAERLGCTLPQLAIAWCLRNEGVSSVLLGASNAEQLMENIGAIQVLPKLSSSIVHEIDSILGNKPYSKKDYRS

Compound	cell count [1]	inhibition [1]	inhibition of aggregation [2]	nuclei count [2] [%]	inhibition [3]	nuclei count [3] [%]	fluorescence slope [4]	NADPH fluorescence slope [5]	slope [6]	inhibition [7]	inhibition [8]
CCOC(=O)Cc1csc(NC(=O)CSc2nnc(C)n2C)n1	585	3.3% (inactive)	17.4% (inactive)	101	-8.1% (inactive)	108	-0.448 (inactive)	-2.5e-05 (inactive)	0.00393 (inactive)	-24.8% (inactive)	-19.7% (inactive)
CCN1CCN(CCCNC(=O)C2c3ccccc3C(=O)N(C)C2c2ccc(OC)cc2)CC1 (configuration not stated)	567	15.4% (inactive)	-1.2% (inactive)	82.8	31.9% (inactive)	93.8	-0.504 (inactive)	-1.6e-06 (inactive)	0.00453 (inactive)	2.59% (inactive)	14% (inactive)
Cc1ccc(C(=O)NC(Cc2c[nH]c3ccccc23)C(=O)O)o1 (configuration not stated)	507	4.3% (inactive)	-3.1% (inactive)	110	-25% (inactive)	120	-0.485 (inactive)	5.1e-05 (inactive)	0.0112 (active)	-7.86% (inactive)	22.8% (inactive)
Cn1c(=N)c(S(=O)(=O)c2ccc(Cl)cc2)cc2c(=O)n3ccccc3nc21	294	1.6% (inactive)	-0.4% (inactive)	97.1	10.2% (inactive)	94.5	-0.405 (inactive)	-4.7e-05 (inactive)	0.00398 (inactive)	8.16% (inactive)	40.1% (inactive)
COc1ccc(-n2c(Cc3cccn3C)nnc2SCC(=O)Nc2cccc(OC)c2)cc1	545	0.5% (inactive)	5.4% (inactive)	93.7	-28.8% (inactive)	90.2	-0.632 (inactive)	2.3e-05 (inactive)	0.00546 (inactive)	-1.72% (inactive)	5.53% (inactive)
Cc1noc(C(=O)Nc2ccc3c(c2)OCO3)c1Cl	763	0% (inactive)	-14.1% (inactive)	129	-40.9% (inactive)	108	-0.419 (inactive)	-6.4e-05 (inactive)	0.00438 (inactive)	-21.3% (inactive)	-27.6% (inactive)
CCOC(=O)N1CCN(CC(=O)c2c(C)[nH]c3ccccc23)CC1	349	10.5% (inactive)	-5.3% (inactive)	92.4	-113% (inactive)	143	-0.491 (inactive)	-6.3e-05 (inactive)	0.00584 (inactive)	0.348% (inactive)	6.29% (inactive)
Cc1cc(C)n(-c2nc3c(c(=O)[nH]c(=O)n3C)n2Cc2ccc(F)cc2)n1	402	1.3% (inactive)	-21.6% (inactive)	94.4	-7.5% (inactive)	102	-0.324 (inactive)	-3.8e-05 (inactive)	0.00739 (inactive)	13% (inactive)	13.7% (inactive)
CCOc1ccccc1C(=O)N1CCN(c2cccc(Cl)c2)CC1	460	24.4% (active)	-20.9% (inactive)	4	-294% (inactive)	104	-0.614 (inactive)	-5.4e-05 (inactive)	0.00344 (inactive)	9.54% (inactive)	87.8% (active)
CSc1cccc(NC(=O)C2CCN(S(=O)(=O)c3ccc(F)cc3)CC2)c1	376	-0.2% (inactive)	10.8% (inactive)	104	-69.1% (inactive)	115	-0.353 (inactive)	5.7e-05 (inactive)	0.00752 (inactive)	16.9% (inactive)	39.3% (inactive)
CCN(CC)CCN1C(=O)C(O)=C(C(=O)c2cccs2)C1c1ccc(C)o1 (configuration not stated)	343	12.4% (inactive)	-10.4% (inactive)	91.9	-153% (inactive)	111	-0.411 (inactive)	-3.6e-05 (inactive)	0.00478 (inactive)	2.4% (inactive)	-5.17% (inactive)
Cc1ccc(CSC2=NCCN2C(=O)c2ccco2)cc1	661	1.3% (inactive)	-14.6% (inactive)	106	-11.6% (inactive)	115	-0.613 (inactive)	-1.3e-05 (inactive)	0.00684 (inactive)	-0.0387% (inactive)	0.194% (inactive)
Cc1cccc(-c2nc(CN3CCCC(C(=O)NC4CCCC4)C3)c(C)o2)c1 (configuration not stated)	333	-0.4% (inactive)	-3.8% (inactive)	111	-15.2% (inactive)	103	-0.514 (inactive)	-5.9e-06 (inactive)	0.00415 (inactive)	20.6% (inactive)	16.3% (inactive)
Cn1c(=O)cc(OCCCC(=O)Nc2ccc3c(c2)OCCO3)c2ccccc21	361	-3.3% (inactive)	-4.7% (inactive)	101	-8.1% (inactive)	113	-0.511 (inactive)	-1.4e-05 (inactive)	0.00629 (inactive)	-5.46% (inactive)	-1.3% (inactive)
O=C(Nc1ccc(N2CCCCC2)cc1)c1ccc(F)cc1	420	0.3% (inactive)	-17.8% (inactive)	111	-134% (inactive)	122	-0.401 (inactive)	-0.000159 (inactive)	0.00518 (inactive)	-44.9% (inactive)	-140% (inactive)
Cc1nn(C(=O)c2cc3sccc3[nH]2)c(C)c1C	574	-11.9% (inactive)	0.1% (inactive)	95.1	-65.4% (inactive)	104	-0.416 (inactive)	-2.7e-05 (inactive)	0.00333 (inactive)	-8.25% (inactive)	-82.9% (inactive)
COc1ccc(Cl)cc1NC(=O)CCN1CCN(c2ccccc2C)CC1	285	21.9% (inactive)	-3.9% (inactive)	101	-35.4% (inactive)	112	-0.308 (inactive)	-6.5e-05 (inactive)	0.00554 (inactive)	10% (inactive)	5.86% (inactive)
CCOc1cccc(/C(O)=C2/C(=O)C(=O)N(CCN3CCOCC3)C2c2cccnc2)c1 (configuration not stated)	733	-1.1% (inactive)	-4.6% (inactive)	104	-18.1% (inactive)	97.6	-0.421 (inactive)	-5e-05 (inactive)	0.00281 (inactive)	14.8% (inactive)	28.3% (inactive)
CCN(Cc1nc2ccccc2c(=O)[nH]1)Cc1cc(=O)oc2cc(C)c(C)cc12	288	6.6% (inactive)	0.4% (inactive)	107	-33.2% (inactive)	126	-0.435 (inactive)	-4.6e-05 (inactive)	0.00456 (inactive)	5.41% (inactive)	8.19% (inactive)
CN1CCCC(OC(=O)c2ccc3c(c2)OCCO3)C1 (configuration not stated)	214	-1.4% (inactive)	23.1% (inactive)	102	-1% (inactive)	70.3	-0.418 (inactive)	-6.9e-05 (inactive)	0.00576 (inactive)	-0.0614% (inactive)	-12.6% (inactive)
CCN(CC)CCn1c(=N)n(CCO)c2ccccc21	592	0.2% (inactive)	19.1% (inactive)	95.6	-30.1% (inactive)	91.5	-0.376 (inactive)	1.5e-05 (inactive)	0.00357 (inactive)	7.52% (inactive)	39.8% (inactive)
COc1ccc(OC)c2[nH]c(=O)c(CCNC(=O)C(C)C)cc12	629	-21.1% (inactive)	7.9% (inactive)	79.4	-27.3% (inactive)	112	-0.56 (inactive)	-1.8e-05 (inactive)	0.00598 (inactive)	-3.11% (inactive)	9.79% (inactive)
COc1ccc(S(=O)(=O)N2CCC(C(=O)c3ccc4c(c3)OCCO4)CC2)cc1	298	-0.7% (inactive)	14.2% (inactive)	157	-51.9% (inactive)	119	-0.461 (inactive)	-8e-05 (inactive)	0.00739 (inactive)	-3.88% (inactive)	12.1% (inactive)
CCCC(=O)Nc1nnc(CC(=O)N2CCCC2)s1	845	4.5% (inactive)	3.1% (inactive)	106	-55% (inactive)	115	-0.31 (inactive)	-5.4e-05 (inactive)	0.006 (inactive)	14.1% (inactive)	21.6% (inactive)
Cc1ccccc1OCc1nnc2n1CC(C)S2 (configuration not stated)	547	6.8% (inactive)	-4.9% (inactive)	131	-53.4% (inactive)	105	-0.562 (inactive)	-4e-05 (inactive)	0.00737 (inactive)	8.61% (inactive)	13.6% (inactive)
COc1cc2c(cc1NC(=O)COC(=O)Cn1cnc3ccccc31)oc1ccccc12	403	7.7% (inactive)	-10.9% (inactive)	86.8	-2.1% (inactive)	110	-0.533 (inactive)	-2.6e-05 (inactive)	0.00618 (inactive)	20.9% (inactive)	9.12% (inactive)
CCOC(=O)c1cc(C)sc1N1C(=O)C2C3C=CC(C3)C2C1=O (configuration not stated)	223	3.3% (inactive)	-17.4% (inactive)	97.5	-37% (inactive)	138	-0.543 (inactive)	-8.1e-05 (inactive)	0.00512 (inactive)	16.2% (inactive)	15.2% (inactive)
